Experimental findings from PubChem BioAssay (NCATS) are described below.

A short description of experiment [1]: AP1 Signaling Pathway (AID 357).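 Also: ME-180 reporter cells stimulated with EGF at its EC50 level; % is scaled to controls: 0 for no effect and ±100 for the full control effect.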 The procedure, abridged: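 Read-out was the 460nm/530nm emission ratio (excitation 405nm) after CCF4 loading for 2.5 hours at room temperature. Cells carried an AP-1-driven beta-lactamase reporter, were stimulated with EC50 EGF plus compound for 5 hours, and AC50 values came from titrations.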
Experiment [2] is described as follows: NFAT Signaling Pathway (AID 444).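 Also: carbachol stimulus at about its EC50 of 1 µM final; % is scaled to controls: 0 for no effect and ±100 for the full control effect.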 To be noted: Jurkat NFAT-bla M1, carbachol, beta-lactamase ratio, 5 h; at 17.2 µM (top of the series) unless noted. The procedure, abridged:
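Jurkat cells with NFAT-driven β-lactamase reporter and co-expressed M1 receptor, stimulated with carbachol (final 1 uM, ~EC50), compound titration, 5 h at 37 °C. CCF4 loaded 1 h at RT; 460/530 nm ratio gave %activity and AC50.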

The nature of experiment [3]: Stat Signaling Pathway (AID 446).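 Also: ME-180 cervical cancer cells given 40 pM IL-6 alongside compound; SIE-controlled beta-lactamase reporter measured as 460/530 nm FRET emission ratio; % is scaled to controls: 0 for no effect and ±100 for the full control effect.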 Put shortly:
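Overnight-plated ME-180 cells bearing a STAT Inducible Element beta-lactamase reporter; 5 h co-exposure to compound and 40 pM IL-6; values normalized to 300 pM IL-6 and 125 nM JAK inhibitor controls.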

Experiment [4] has as its target Mitogen-activated protein kinase 10 (Mus musculus) (UniProt Q61831). Description: JNK3 AlphaScreen Assay (AID 530).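 Also: kinase came from lysate of stimulated human HepG2 cells; signal reports phosphorylation of biotinylated GST-cJun 1-79 at Ser73 with 10 µM ATP; % is scaled to controls: 0 for no effect and ±100 for the full control effect.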 The procedure, abridged: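 Activity was read by AlphaScreen after JNK3-containing HepG2 lysate (cytokine pre-activated) phosphorylated biotinylated GST-cJun with 10 uM ATP at room temperature. Phospho-Ser73 cJun antibody with Protein-A acceptor beads provided detection.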
(Bead proximity is the source of the signal in Alpha formats.)

Experiment [5] is described as follows: Cell Viability - BJ (AID 421; calls by dose curve;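 also: potency is read from the fitted curve at half-maximal effect; cells exposed to compound for 40 hours at 37 °C before readout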). The conditions noted are these: BJ fibroblast viability, qHTS. Put shortly:
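Quantitative HTS: ATP depletion in BJ cells after 40 hr compound exposure in complete culture medium, detected with CellTiter-Glo; AC50 from standard Hill fits.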
On the technique in general: Quantitative high-throughput screening tests each substance at several concentrations.

Experiment [6] in a line: Cell Viability - Jurkat (AID 426;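 active = dose-dependent loss of cell ATP signal giving a full or clear fitted curve, ranked by lower potency value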;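 also: potency is read from the fitted curve at half-maximal effect; cells exposed to compound for 40 hours at 37 °C before ATP read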). To be noted: qHTS. The procedure, abridged:
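Cells of the human T-cell leukemia line Jurkat (E6-1) are seeded at 5000 per well, treated with compound across a concentration range for 40 hours at 37 °C, then lysed with CellTiter-Glo; luminescence reports ATP.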

A short description of experiment [7]: Cell Viability - Hek293 (AID 427;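 active = compounds whose dose-response curve shows a full or clear partial loss of cell viability, called from curve shape rather than a numeric limit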;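 also: potency is read from the fitted curve at half-maximal effect; cells exposed to compound for 40 hours at 37 °C before reading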). To be noted: qHTS. The procedure, abridged:
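AC50 values derive from Hill-modelled concentration-response of ATP-based luminescence, normalized between DMSO-only and 100 uM tamoxifen controls. Cells were exposed in complete culture medium for 40 hr at 37 °C before detection.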

Experiment [8] in a line: Cell Viability - HepG2 (AID 433; calls by dose curve;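 also: potency is read from the fitted curve at half-maximal effect; potency for ATP loss meaning cytotoxicity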). The conditions noted are these: qHTS. The procedure, abridged: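 Cytotoxicity is scored as loss of intracellular ATP in HepG2 cells exposed to compounds for 40 h. Concentration-response curves, normalized to DMSO and 100 uM tamoxifen, give AC50 values.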
The nature of experiment [9]: Cell Viability - MRC5 (AID 434; calls by dose curve;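 also: potency is read from the fitted curve at half-maximal effect; potency reflects cytotoxicity seen as loss of intracellular ATP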). To be noted: MRC5 lung fibroblast viability, qHTS. Put shortly: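 ATP luminescence read-out (CellTiter-Glo, 20 min RT) after 40 hr, 37 °C compound exposure of 1500 MRC5 cells/well. Data normalized to DMSO (basal) and 100 uM tamoxifen (100% inhibition); AC50 from standard Hill equation.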
The nature of experiment [10]: Cell Viability - SK-N-SH (AID 435; calls by dose curve;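 also: potency is read from the fitted curve at half-maximal effect; compound exposure lasted 40 h at 37 °C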). To be noted: SK-N-SH neuroblastoma cell viability qHTS. Put shortly: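 Cells seeded at 1500 per well and incubated 5 hr at 37 °C. Compound added, then 40 hr at 37 °C. CellTiter-Glo added, 20 min at room temperature, luminescence read.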
Experiment [11] can be described thus: Cell Viability - N2a (AID 540; active = well fitted curve in the direction sought with a large enough effect; an effect the other way counts as inactive or inconclusive;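 also: plate controls were DMSO alone for no effect and tamoxifen control for full effect; nearly all actives have a fitted effect of over 45% in size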). To be noted: N2a mouse neuroblastoma cell viability; at 92.2 µM (top of the series). Put shortly: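 Cytotoxicity was scored as loss of cellular ATP in N2a cells, a mouse neuroblastoma line. Compounds are applied in a qHTS concentration series for 40 hr at 37 °C.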
Experiment [12] can be described thus: Cell Viability - NIH 3T3 (AID 541; active = well fitted curve in the direction sought with a large enough effect; an effect the other way counts as inactive or inconclusive; also: nearly all actives have a fitted effect of over 25% in size; also: potency is read from the fitted curve at half-maximal effect;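 as to activity change, negative = cytotoxicity: plate controls were DMSO alone for no effect and tamoxifen positive control for full effect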). To be noted: NIH 3T3 cell viability, qHTS; activity change, negative = cytotoxicity: at 92.2 µM (top of the series). The procedure, abridged: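 Cells seeded at 1000/well, rested 5 hr at 37 °C, then dosed and incubated 40 hr at 37 °C. CellTiter-Glo added, 20 min room temperature, luminescence read. AC50 by Hill fit.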
Experiment [13] is described as follows: Cell Viability - HUV-EC-C (AID 542; active = well fitted curve in the direction sought with a large enough effect; an effect the other way counts as inactive or inconclusive; also: % is scaled to controls: 0 for no effect and ±100 for the full control effect; nearly all actives have a fitted effect of over 35% in size). The procedure, abridged: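 Cells were seeded at 1000 per well and incubated 5 hr at 37 °C before compound addition. After 40 hr at 37 °C, CellTiter-Glo reagent was added for 20 min and luminescence read. AC50 values came from Hill-equation modelling.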
Experiment [14] in a line: Cell Viability - H-4-II-E (AID 543; active = well fitted curve in the direction sought with a large enough effect; an effect the other way counts as inactive or inconclusive; also: nearly all actives have a fitted effect of over 35% in size; also: potency is read from the fitted curve at half-maximal effect). The procedure, abridged: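 Cells seeded at 1500 per well and rested 5 hr; compounds added; 40 hr incubation at 37 °C; CellTiter-Glo added, 20 min at room temperature; luminescence read. Hill-equation fits gave AC50.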
A short description of experiment [15]: Cell Viability - Renal Proximal Tubule (AID 545; active = well fitted curve in the direction sought with a large enough effect; an effect the other way counts as inactive or inconclusive;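 also: 0% = DMSO only and -100% = 100 µM tamoxifen; nearly all actives have a fitted effect of over 40% in size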). To be noted: renal proximal tubule cells viability, primary cells of rat origin; at 91.7 µM (top of the series). Put shortly:
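Cytotoxicity is scored as a concentration-dependent drop in cellular ATP in primary rat renal proximal tubule cells exposed for 40 hr. AC50 derives from Hill modelling.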

Experiment [16] in a line: Cell Viability - Mesenchymal (AID 546; active = well fitted curve in the direction sought with a large enough effect; an effect the other way counts as inactive or inconclusive;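 also: cells exposed to compound for 40 hours before reading; 0% = DMSO only and -100% = 100 µM tamoxifen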). Put shortly: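 Human renal mesenchymal cells (glomerulus-derived), 1000 cells/well, 5 hr 37 °C pre-incubation; compound 40 hr, 37 °C; CellTiter-Glo, 20 min RT; luminescence; AC50 via Hill equation.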
Experiment [17] deals with Glucocorticoid receptor (Homo sapiens) (UniProt P04150). Nature of the experiment: GR-GFP Redistribution (AID 450;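 active = compounds whose dose series gives a full or clear partial fitted curve of increased nuclear translocation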; also: potency is read from the fitted curve at half-maximal effect). To be noted: U2OS GR-GFP nuclear translocation, laser cytometry, 2 h.
Experiment [18] has as its target Cytochrome P450 1A2 (Homo sapiens) (UniProt P05177). Nature of the experiment: p450-cyp1a2 (AID 410; calls by dose curve; also: potency is read from the fitted curve at half-maximal effect;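 as to activity change, negative = inhibition: -100% = full effect of reference inhibitor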). Put shortly:
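O-Demethylation of luciferin 6' methyl ether by human CYP1A2 is monitored as luciferase luminescence. Substrate sits at Km (100uM); enzyme is 20nM. Values are scaled to 57 uM furafylline as maximal inhibition.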

The target of experiment [19] is Glucocorticoid receptor (Homo sapiens) (UniProt P04150). Description: GR-EFC Redistribution (AID 451; calls by dose curve; also: potency is read from the fitted curve at half-maximal effect). To be noted: CHO-K1 GR-EFC translocation, beta-gal luminescence, 2 h. Put shortly: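 CHO-K1 cells expressing nuclear EA and GR-ED fragments of b-gal; compounds titrated up to 46 uM final, 2 h at 37 C. GR nuclear translocation read as complemented b-gal luminescence after 1 h RT detection.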

“And” between values parts separate entries of the source, which are not always exact repeats. Equal values may be shown once. A number with no mark means an inactive call. Inconclusive results are not listed. The source made the active and inactive calls. Unless noted, calls follow the shape of the dose curve; as a rule, active = well fitted curve in either direction with a large enough effect (not every such curve was filed as active); inconclusive = small, poorly fitted or top-dose-only effect, or another doubt; inactive = flat fitted curve, though single readings scatter. A value given as a limit tells only on which side of the number the result lay.

Chain of Cytochrome P450 1A2 (Homo sapiens) (P05177 whole entry, looked up): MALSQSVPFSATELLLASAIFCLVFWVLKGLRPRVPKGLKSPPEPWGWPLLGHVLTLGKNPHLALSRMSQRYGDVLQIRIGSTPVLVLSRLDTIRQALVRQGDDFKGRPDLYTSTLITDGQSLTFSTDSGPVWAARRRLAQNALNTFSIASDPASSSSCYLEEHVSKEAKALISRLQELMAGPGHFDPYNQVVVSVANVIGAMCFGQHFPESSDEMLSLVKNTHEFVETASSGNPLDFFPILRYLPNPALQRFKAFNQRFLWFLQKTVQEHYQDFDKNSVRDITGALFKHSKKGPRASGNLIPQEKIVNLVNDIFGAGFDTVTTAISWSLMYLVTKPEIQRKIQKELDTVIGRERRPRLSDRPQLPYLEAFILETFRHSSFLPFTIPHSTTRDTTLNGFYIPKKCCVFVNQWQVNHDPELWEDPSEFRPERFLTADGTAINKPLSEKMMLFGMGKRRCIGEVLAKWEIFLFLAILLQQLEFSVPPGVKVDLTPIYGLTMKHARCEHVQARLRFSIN
Chain of Glucocorticoid receptor (Homo sapiens) (P04150 whole entry, looked up, the tested form may be a part): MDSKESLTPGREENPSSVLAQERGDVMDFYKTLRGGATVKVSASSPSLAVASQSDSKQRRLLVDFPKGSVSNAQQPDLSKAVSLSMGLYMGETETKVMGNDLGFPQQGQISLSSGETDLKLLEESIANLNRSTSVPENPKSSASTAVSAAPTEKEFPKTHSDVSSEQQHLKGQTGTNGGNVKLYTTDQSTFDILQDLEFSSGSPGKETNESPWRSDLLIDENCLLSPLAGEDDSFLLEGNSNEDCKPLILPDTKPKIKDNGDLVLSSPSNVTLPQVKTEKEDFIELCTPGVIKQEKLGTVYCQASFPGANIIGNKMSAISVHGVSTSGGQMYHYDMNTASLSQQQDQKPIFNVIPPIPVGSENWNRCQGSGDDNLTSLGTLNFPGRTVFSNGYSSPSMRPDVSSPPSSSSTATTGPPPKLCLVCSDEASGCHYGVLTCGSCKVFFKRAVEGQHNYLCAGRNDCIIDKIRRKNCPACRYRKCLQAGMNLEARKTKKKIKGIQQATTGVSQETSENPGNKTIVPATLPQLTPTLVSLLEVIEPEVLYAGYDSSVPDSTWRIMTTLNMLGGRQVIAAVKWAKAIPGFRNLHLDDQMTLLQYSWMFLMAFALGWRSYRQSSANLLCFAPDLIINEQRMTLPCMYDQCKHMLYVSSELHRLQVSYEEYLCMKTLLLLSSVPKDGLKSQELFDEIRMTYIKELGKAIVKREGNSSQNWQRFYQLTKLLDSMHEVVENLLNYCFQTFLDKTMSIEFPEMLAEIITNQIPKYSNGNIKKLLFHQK

As to `Cc1ncc(C[n+]2csc(CCO)c2C)c(N)n1`, the molecule was called inactive in experiment [1], in experiment [3] and in [4]. Further, the activity change, negative = inhibition in experiment [2] was -0.747%.

Regarding `CO`, the Potency in experiment [5], in experiment [6], in [7], in experiment [8], in experiment [9] and in experiment [10] was over 92 µM in each case. The molecule was classed as inactive in experiment [4] and in experiment [16]. Also, the activity change, negative = cytotoxicity is 8.2% in [11], -1.78% in experiment [12] and 5.17% in experiment [15]. For the same molecule, the Potency entry in experiment [13] and in [14] was “inactive” throughout.

On to `Oc1ccc(/C=C/c2cc(O)cc(O)c2)cc1`, for which the molecule was classed as inactive in [1], in experiment [3], in [4] and in experiment [16]. In addition, the Potency is over 92 µM in experiment [5]; over 92 µM in [6]; 52.8 µM in experiment [7]; over 92 µM in experiment [8]; over 92 µM in [9]; over 92 µM in experiment [10]. The Potency in [12] and in experiment [14] was 31.6 µM (active) in each case. The Potency result in experiment [13] is “inactive”. In addition, in experiment [15], the activity change, negative = cytotoxicity is -14.2%.

On to `OC[C@H]1O[C@@H]2O[C@H]3[C@H](O)[C@@H](O)[C@@H](O[C@H]4[C@H](O)[C@@H](O)[C@@H](O[C@H]5[C@H](O)[C@@H](O)[C@@H](O[C@H]6[C@H](O)[C@@H](O)[C@@H](O[C@H]7[C@H](O)[C@@H](O)[C@@H](O[C@H]1[C@H](O)[C@H]2O)O[C@@H]7CO)O[C@@H]6CO)O[C@@H]5CO)O[C@@H]4CO)O[C@@H]3CO`, for which the Potency in experiment [5], in experiment [6], in experiment [7], in experiment [8], in experiment [9] and in experiment [10] was over 92 µM throughout. For the same molecule, the molecule was classed as inactive in [4] and in experiment [16]. Also, the activity change, negative = cytotoxicity in experiment [11] was -3.62%; in experiment [12], -6.68%; in experiment [15], -2.88%. The Potency result in [13] and in experiment [14] was “inactive” throughout.

Regarding `N[C@@H](Cc1cc(I)c(Oc2ccc(O)c(I)c2)c(I)c1)C(=O)O`, the result in experiment [1] and in experiment [3] was inactive. Besides, the activity change, negative = inhibition in experiment [2] was 7.62%. Besides, the Potency in [17] was over 20.6 µM.

For `CC(=O)N=c1sc(S(N)(=O)=O)nn1C`, the molecule was called inactive in [1], in [3] and in experiment [4]. In addition, in [18], the Potency result was “inactive”. Besides, the activity change, negative = inhibition in experiment [2] was 0.015% and 12.3%. Besides, the Potency in [17] and in [19] was over 20.6 µM in each case.

As to `O=C(O)Cc1cc(I)c(Oc2ccc(O)c(I)c2)c(I)c1`, the result in experiment [1], in experiment [3] and in experiment [4] was inactive. For the same molecule, the Potency was 12.6 µM (active) in experiment [18], over 20.6 µM in [17] and over 20.6 µM in experiment [19]. Besides, the activity change, negative = inhibition in experiment [2] is -22.7%.

As for `O=C(O)CCC(=O)c1ccc(-c2ccccc2)cc1`, the molecule was classed as inactive in [1], in [3] and in [4]. Besides, the Potency in experiment [18] is 12.6 µM (active); in experiment [17], over 20.6 µM; in experiment [19], over 20.6 µM. The activity change, negative = inhibition in [2] was -7.68%.

On to `O=C(O)Cc1nn(Cc2ccc(Br)cc2F)c(=O)c2ccccc12`, for which the Potency in experiment [18] is 31.6 µM (active). Besides, the result in experiment [4] was inactive.
